The sample as a whole holds a higher share of hits than the screen did.
RMI-FANCM inh = blocks RMI1/RMI2 complex binding to FANCM MM2 peptide | Fluorescence polarization, RMI core complex with F-MM2 peptide; hits give low values | FP signal (polarization) at 33 µM | hit rate 0.58% among 70,000; in the data active means FP signal below about 40
Active calls of the source: *; ! = not active in a repeat.

SMILES	RMI-FANCM inh
COc1ccc(C(c2c(C)[nH]c3ccccc23)c2c(C)[nH]c3ccccc23)c(OC)c1	16*
Cc1nc(-n2nc(-c3ccco3)cc2NC(=O)c2cc3ccccc3o2)[nH]c(=O)c1C	23*
COc1ccc(/C=N\Nc2c([N+](=O)[O-])c(C)nn2C)cc1	53
N#Cc1c(Cl)cccc1N1CCC(C(=O)NC(=O)Nc2c(Cl)cccc2Cl)CC1	75
CCN(CC)c1ccc(C=Nc2sc(C)c(C)c2C#N)cc1	68
COc1ccc(NCC(O)CSc2ccc(OC)cc2)cc1 (stereo not given)	59
CCOC(=O)C1=C(N)C(=O)N(c2ccccc2)C1	57
COc1ccc(C(Nc2cc(C)on2)c2c(C)[nH]c3ccccc23)cc1OC (stereo not given)	58
COc1ccc(CCC(=O)Nc2cc(-c3ccco3)nn2-c2nc(C)c(C)c(=O)[nH]2)cc1	41
COc1cc(-c2noc(Cn3cnc4c(nnn4-c4cccc(Cl)c4)c3=O)n2)cc(OC)c1OC	167
CC1(C)COCN1C(=O)CCN1C(=O)c2ccccc2S1(=O)=O	53
O=c1ccn(-c2ccc(F)cc2)nc1-c1ccnc(=S)[nH]1	55
Fc1ccc(C(c2ccc(F)cc2)N2CCN(C/C=C/c3ccccc3)CC2)cc1	24*!
CC1CCN(C2=NC(=O)/C(=C\c3ccccc3)S2)CC1	58
O=C(N/N=C/c1c(Cl)cccc1Cl)c1nc(CS(=O)(=O)c2ccc(Cl)cc2)no1	55
CN1C(=O)C(C)(C)COc2ccc(NS(=O)(=O)c3ccc(F)c(Cl)c3)cc21	66
Cc1cccc(-n2nnnc2SCC(=O)NCCO)c1	52
FC(F)(F)c1cc(-c2ccc(Cl)cc2)nc2cc(-c3ccccc3)nn12	55
O=[N+]([O-])c1cnc(Sc2nnc(-c3ccc(Cl)cc3)o2)s1	55
CSc1ccccc1C(=O)Nc1sc2c(c1C(N)=O)CCN(C(C)C)C2	80
CCOC(=O)/C(C)=N/O	53
COc1ccc(C(=O)CN2CCN(CCN3C(=O)c4cccc5cccc(c45)C3=O)CC2)cc1	25*
Oc1ccc(Br)cc1C=Nc1sc2c(c1-c1nc3ccccc3s1)CCCC2	55
O=c1cc(O)c2cc(Cl)ccc2o1	57
CCC(C(=O)N1CCN(Cc2nc(C)cs2)CC1)c1ccccc1 (stereo not given)	62
SMILES	RMI-FANCM inh
CCOC(=O)N1CCN(C(=O)Cn2cnc(-c3ccc(F)cc3)cc2=O)CC1	66
COc1ccc(-c2cn3c(CCC(=O)Nc4ccc5c(c4)OCO5)csc3n2)cc1	69
O=C(Nc1ccccc1-c1nc2ccccc2[nH]1)c1cc(Cl)ccc1[N+](=O)[O-]	53
COc1ccc(N2CCCS2(=O)=O)cc1NC(=O)C(=O)NCCN1CCOCC1	61
COC(=O)C1=C(C)NC(C)=C(C(=O)OCC(C)C)C1c1ccccc1[N+](=O)[O-] (stereo not given)	21*!
Cc1ccc(-c2ccc(N3CCN(S(=O)(=O)c4ccccc4Cl)CC3)nn2)c(C)c1	80
COc1ccc(-c2nnc3ccc(SCC(=O)NCc4ccc5c(c4)OCO5)nn23)cc1	57
Fc1ccc2ncc(-c3ccc(Br)s3)nc2c1	9*
Cc1ccc(-c2cc3c(=O)n(CC(=O)Nc4cccc(C(F)(F)F)c4)ncn3n2)cc1C	146
O=C(Nc1nc(-c2cc(Cl)sc2Cl)cs1)c1ccc([N+](=O)[O-])s1	28*
Cc1cc(-c2nc3cccnc3s2)ccc1NC(=O)c1ccc2ccccc2n1	1*
O=C(COC(=O)c1ccc(S(=O)(=O)N2CCCCC2)cc1)c1ccc(Cl)cc1	56
O=C(NCCOc1cccc(C(F)(F)F)c1)c1ccc(F)c(F)c1	61
CSc1scc2c1C(=O)/C(=C/N(C)C)CC2	33*
Oc1c(Br)cc(Br)cc1C=Nc1cccc(Cl)c1	20*
COc1ccc(-c2[nH]c(=S)[nH]c(=O)c2C#N)cc1OC	51
COC(=O)c1c(C)[nH]c(C(=O)CN2CCCCCC2)c1C	6*
O=C(NCc1ccccn1)Nc1c[nH]c2ccccc12	25*
C(=C\c1cccs1)/c1ccccc1	59
Cc1cc(C)c(S(=O)(=O)Nc2cc(Cl)c(O)c3ccccc23)cc1C	25*
COc1ccc(S(=O)(=O)N2CCC(Cc3ccccc3)CC2)cc1OC	50
CC(=O)Nc1cccc(NC(=O)CSc2ccc(-c3sc(-c4cccnc4)nc3C)nn2)c1	72
NS(=O)(=O)c1ccc(N=Cc2cc(Br)ccc2O)cc1	48
Cc1nc2sc3c(c2c(=O)o1)CCCC3	53
Cc1[nH]c2ccccc2c1C(Nc1ccccc1F)c1ccccn1 (stereo not given)	97
SMILES	RMI-FANCM inh
Oc1c(C=C2N=c3ccccc3=N2)sc(=S)n1-c1ccccc1F	23*
COc1ccc(CC(=O)NC(=S)Nc2ccc(S(=O)(=O)Nc3nc(C)cc(C)n3)cc2)cc1	59
COc1ccc(OC)c(NC(=O)CSc2nnc(NC(=O)C3CC3)s2)c1	56
CCOC(=O)N1CCN(C(=O)CSc2nc3c(c(=O)n2-c2ccc(OCC)cc2)SCC3)CC1	81
O=C(CCS(=O)(=O)c1ccc(Cl)cc1)Nc1nnc(-c2ccncc2)o1	66
O=C(Cc1ccc(F)cc1)NNC(=O)c1ccc(=O)n(Cc2ccccc2)c1	65
O=C(NCc1cccs1)C1(c2cccs2)CCCC1	60
O=C(O)c1cccc(Cl)c1C(=O)O	58
CC(C)c1cccc(C(C)C)c1NC(=O)c1ccco1	64
O=C(NCc1ccccc1Cl)C(=O)Nc1ccc(N2CCCS2(=O)=O)cc1	90
CCN(CC)CCN(C(=O)c1ccc2ncsc2c1)c1nc2cc(C)cc(C)c2s1	79
O=c1nc2s/c(=C/c3ccccn3)c(=O)n2nc1-c1ccccc1	21*
CCC(C(=O)Nc1cc(-c2ccco2)nn1-c1nc(C)c(C)c(=O)[nH]1)c1ccccc1 (stereo not given)	31*
CCN1CCN(Cc2c(O)ccc3c(-c4cc5cc(Cl)ccc5oc4=O)cc(=O)oc23)CC1	60
COc1ccc2c(C)cc(SCC(=O)c3ccc(OC)c(OC)c3)nc2c1	125
CC(=O)N1CCN(c2ccnc3c2c(=O)n(CC(=O)N2CCCc4ccccc42)c(=O)n3C)CC1	66
CC(C)N1CCc2c(sc(NC(=O)c3c(F)cccc3F)c2-c2nc3ccccc3s2)C1	-10*
Cc1ccc(S(=O)(=O)Nc2ccc3c(c2)OCC(C)(C)C(=O)N3)c(C)c1	66
CCOC(=O)c1ccc(S(=O)(=O)NNC(=O)c2ccccc2N)cc1	53
COc1ccc(C(=O)CSc2nnc(C)c3cnn(-c4ccccc4OC)c23)cc1	71
CNC(=S)c1c(-c2ccccc2)c2c3n(c(COc4ccc(OC)cc4)nn13)CCCC2	54
CS(=O)(=O)N1CCC(c2nn(CC(=O)Nc3cc(F)ccc3F)c(=O)n2-c2cccs2)CC1	61
CCN1CCN(c2nc3ccccc3nc2C(C#N)S(=O)(=O)c2cccs2)CC1 (stereo not given)	69
Cc1ccc(=O)n(S(=O)(=O)c2ccc(F)cc2F)n1	54
O=C(O)c1cccc([N+](=O)[O-])c1C(=O)NCCc1ccccc1	60
COc1ccc(N=P(c2ccccc2)(c2ccccc2)c2ccccc2)cc1	60
COc1ccccc1NC(=S)N/N=C\c1ccco1	54
COc1cn(CC(=O)NCc2ccc3c(c2)OCO3)c(CSc2nnnn2C)cc1=O	54
N#C/C(=C\c1ccc(O)c(O)c1)C(=O)c1ccc(O)c(O)c1	93
CCOC(=O)c1c(N=c2oc3c(OC)cccc3cc2C(=O)Nc2ccc(C)cc2)sc2c1CCCC2	58
